# Source: PubChem BioAssay (NCATS)
# Results filed as inconclusive are left out. Activity calls are given as the source filed them. Unless noted, the call rests on the fitted dose curve; in most records, active means well fitted curve in the direction sought with a large enough effect; inconclusive means small, poorly fitted or top-dose-only effect, or another doubt; inactive means no such curve, though single readings can be large; an effect the other way counts as inactive or inconclusive.
# Key:
# [1] = biological target: Glucocorticoid receptor (Homo sapiens) (UniProt P04150); experiment: GR-GFP Redistribution (AID 450;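 active means compounds whose dose series gives a full or clear partial fitted curve of increased nuclear translocation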; further: potency means the concentration at half of the fitted maximal effect); conditions: U2OS GR-GFP nuclear translocation, laser cytometry, 2 h
# Glucocorticoid receptor (Homo sapiens), sequence (P04150 whole entry, looked up, the tested form may be a part): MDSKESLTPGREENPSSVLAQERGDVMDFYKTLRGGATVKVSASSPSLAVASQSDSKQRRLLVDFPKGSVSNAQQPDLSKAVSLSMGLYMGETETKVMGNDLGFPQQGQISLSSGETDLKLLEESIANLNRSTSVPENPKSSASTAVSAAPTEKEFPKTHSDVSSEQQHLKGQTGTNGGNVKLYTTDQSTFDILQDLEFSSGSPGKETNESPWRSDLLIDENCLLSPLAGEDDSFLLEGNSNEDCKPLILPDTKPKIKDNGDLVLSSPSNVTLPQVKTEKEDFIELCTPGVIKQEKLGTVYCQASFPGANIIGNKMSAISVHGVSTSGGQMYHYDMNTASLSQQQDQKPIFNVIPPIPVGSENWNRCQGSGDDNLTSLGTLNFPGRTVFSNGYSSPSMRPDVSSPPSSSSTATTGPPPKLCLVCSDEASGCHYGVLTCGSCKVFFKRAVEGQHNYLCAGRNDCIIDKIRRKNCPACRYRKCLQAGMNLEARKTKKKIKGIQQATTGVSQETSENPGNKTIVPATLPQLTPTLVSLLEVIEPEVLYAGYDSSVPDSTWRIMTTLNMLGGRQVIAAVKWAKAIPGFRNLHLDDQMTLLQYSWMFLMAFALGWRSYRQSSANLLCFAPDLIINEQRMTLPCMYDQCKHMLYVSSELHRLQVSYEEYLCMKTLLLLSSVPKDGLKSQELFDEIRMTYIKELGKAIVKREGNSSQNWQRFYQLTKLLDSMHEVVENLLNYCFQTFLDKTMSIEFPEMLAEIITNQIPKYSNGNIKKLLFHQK
# [2] = biological target: Glucocorticoid receptor (Homo sapiens) (UniProt P04150); experiment: GR-EFC Redistribution (AID 451; calls by dose curve; further: potency means the concentration at half of the fitted maximal effect); conditions: CHO-K1 GR-EFC translocation, beta-gal luminescence, 2 h
# Outline: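 CHO-K1 cells expressing nuclear EA and GR-ED fragments of b-gal; compounds titrated up to 46 uM final, 2 h at 37 C. GR nuclear translocation read as complemented b-gal luminescence after 1 h RT detection.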
# [3] = biological target: Mitogen-activated protein kinase 10 (Mus musculus) (UniProt Q61831); experiment: JNK3 AlphaScreen Assay (AID 530; active means well fitted curve in either direction with a large enough effect, not every such curve was filed as active;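 further: kinase came from lysate of stimulated human HepG2 cells; signal reports phosphorylation of biotinylated GST-cJun 1-79 at Ser73 with 10 µM ATP; on the % scale 0 is the no-effect control and ±100 the full control effect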); conditions: JNK3 lysate, c-Jun phosphorylation; series mostly up to 57.1 µM
# Outline: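 qHTS format: compounds tested as titrations against IL-1beta/TNF-alpha-activated HepG2 lysate JNK3 with biotin-GST-cJun substrate and 10 uM ATP at room temperature. Loss of anti-phospho-cJun AlphaScreen signal indicates inhibition.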
# [4] = biological target: Cytochrome P450 2C9 (Homo sapiens) (UniProt P11712); experiment: qHTS Assay for Inhibitors and Substrates of Cytochrome P450 2C9 (AID 883); conditions: recombinant CYP2C9, luciferin-H luminescence, 60 min; series mostly up to 57.1 µM; further: potency means the concentration at half of the fitted maximal effect; nearly all actives have a fitted effect of over 60% in size
# Cytochrome P450 2C9 (Homo sapiens), sequence (P11712 whole entry, looked up): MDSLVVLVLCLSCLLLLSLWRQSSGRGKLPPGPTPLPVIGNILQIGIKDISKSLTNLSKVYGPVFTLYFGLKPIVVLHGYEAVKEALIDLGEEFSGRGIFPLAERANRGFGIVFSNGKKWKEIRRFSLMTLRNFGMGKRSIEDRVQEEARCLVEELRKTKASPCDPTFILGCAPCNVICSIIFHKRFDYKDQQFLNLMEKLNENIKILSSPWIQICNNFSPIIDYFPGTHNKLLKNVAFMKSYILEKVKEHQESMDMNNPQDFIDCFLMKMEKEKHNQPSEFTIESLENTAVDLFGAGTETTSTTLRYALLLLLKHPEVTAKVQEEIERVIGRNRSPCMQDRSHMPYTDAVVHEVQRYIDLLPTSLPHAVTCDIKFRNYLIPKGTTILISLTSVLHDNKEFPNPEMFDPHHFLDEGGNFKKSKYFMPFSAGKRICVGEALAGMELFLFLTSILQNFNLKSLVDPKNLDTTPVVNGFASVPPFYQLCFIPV
# Outline: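 Human CYP2C9 (10nM) with Luciferin-H at 100uM (its KM) in 25mM KPO4; compound preincubated 10 min at 37C, then NADPH regeneration for 60 min at 37C. Luciferin read by luminescence after detection reagent; normalized to 57uM sulphaphenazole as full inhibition.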
# [5] = biological target: Cytochrome P450 2D6 (Homo sapiens) (UniProt P10635); experiment: qHTS Assay for Inhibitors and Substrates of Cytochrome P450 2D6 (AID 891); conditions: recombinant CYP2D6, luciferin-ME EGE luminescence; series mostly up to 57.1 µM; further: potency means the concentration at half of the fitted maximal effect; nearly all actives have a fitted effect of over 60% in size
# Outline: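 Human CYP2D6 (5 nM) with 30 uM Luciferin-ME EGE (at Km) in 100 mM KPO4, compound preincubated 10 min, then NADPH regeneration system for 60 min at room temperature. Luciferin read by luminescence; normalized to 1.43 uM quinidine.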
# [6] = biological target: Cytochrome P450 2C19 (Homo sapiens) (UniProt P33261); experiment: qHTS Assay for Inhibitors and Substrates of Cytochrome P450 2C19 (AID 899); conditions: recombinant CYP2C19, luciferin-H EGE luminescence; series mostly up to 57.1 µM; further: potency means the concentration at half of the fitted maximal effect; nearly all actives have a fitted effect of over 60% in size
# Cytochrome P450 2C19 (Homo sapiens), sequence (P33261 whole entry, looked up): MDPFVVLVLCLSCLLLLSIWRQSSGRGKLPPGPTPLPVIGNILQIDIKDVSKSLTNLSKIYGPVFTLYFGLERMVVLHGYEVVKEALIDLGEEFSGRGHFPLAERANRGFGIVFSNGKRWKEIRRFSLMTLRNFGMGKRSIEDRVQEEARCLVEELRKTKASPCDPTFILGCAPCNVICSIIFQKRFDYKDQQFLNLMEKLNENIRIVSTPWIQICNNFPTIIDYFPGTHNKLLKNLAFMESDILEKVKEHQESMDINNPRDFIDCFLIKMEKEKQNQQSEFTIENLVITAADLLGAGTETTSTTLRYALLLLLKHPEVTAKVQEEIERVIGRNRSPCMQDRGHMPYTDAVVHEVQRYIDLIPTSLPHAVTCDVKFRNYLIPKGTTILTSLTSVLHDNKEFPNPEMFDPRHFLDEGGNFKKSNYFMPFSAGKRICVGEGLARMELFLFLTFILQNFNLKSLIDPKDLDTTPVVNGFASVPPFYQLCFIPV
# Outline: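 5 nM human CYP2C19 with 10uM Luciferin-H EGE (at KM) in 50mM KPO4, compound preincubated 10 min at 37C, then NADPH regeneration for 60 min at 37C. Luciferin read by luminescence after detection reagent; normalized to 57uM ketoconazole as full inhibition.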
# [7] = biological target: Ubiquitin carboxyl-terminal hydrolase 1 (Homo sapiens) (UniProt O94782); experiment: Inhibitors of USP1/UAF1: Pilot qHTS (AID 504865); conditions: purified USP1/UAF1, Ub-rhodamine cleavage fluorescence; series mostly up to 114 µM;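 further: rhodamine fluorescence freed from ubiquitin-rhodamine substrate followed over time; top concentration of the series differs between compounds; on the % scale 0 is the no-effect control and ±100 the full control effect; nearly all actives have a fitted effect of over 35% in size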
# Ubiquitin carboxyl-terminal hydrolase 1 (Homo sapiens), sequence (O94782 whole entry, looked up): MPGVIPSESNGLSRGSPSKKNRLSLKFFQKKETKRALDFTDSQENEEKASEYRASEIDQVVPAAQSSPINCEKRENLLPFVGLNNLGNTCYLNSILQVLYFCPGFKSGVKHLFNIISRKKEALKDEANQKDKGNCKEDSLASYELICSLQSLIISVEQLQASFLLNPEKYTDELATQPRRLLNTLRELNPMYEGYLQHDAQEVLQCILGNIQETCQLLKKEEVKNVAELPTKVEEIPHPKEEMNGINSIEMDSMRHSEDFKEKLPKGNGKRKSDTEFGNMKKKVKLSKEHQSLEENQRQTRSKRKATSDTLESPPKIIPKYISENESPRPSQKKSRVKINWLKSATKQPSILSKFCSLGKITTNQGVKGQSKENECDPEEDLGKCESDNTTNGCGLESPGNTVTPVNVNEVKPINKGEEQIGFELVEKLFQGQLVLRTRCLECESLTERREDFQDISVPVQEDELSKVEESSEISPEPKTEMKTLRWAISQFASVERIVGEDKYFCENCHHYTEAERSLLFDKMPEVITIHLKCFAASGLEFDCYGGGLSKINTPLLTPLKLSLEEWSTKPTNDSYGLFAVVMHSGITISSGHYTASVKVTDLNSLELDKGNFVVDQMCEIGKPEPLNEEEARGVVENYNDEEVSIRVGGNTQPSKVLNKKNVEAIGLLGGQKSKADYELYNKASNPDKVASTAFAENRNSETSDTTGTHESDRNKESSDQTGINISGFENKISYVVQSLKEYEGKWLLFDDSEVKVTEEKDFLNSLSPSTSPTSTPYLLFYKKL
# Outline: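 USP1/UAF1 complex (1nM) preincubated with compound 15 min at room temperature, then Ub-Rho substrate (150nM final) added. Fluorescence read kinetically at 480/540 nm, 6 reads every 60 seconds. Buffer: 50mM HEPES pH 7.8, 0.5mM EDTA, 0.1 mg/ml BSA, 1mM TCEP, 0.01% Tween-20.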
# [8] = biological target: DNA dC->dU-editing enzyme APOBEC-3G (Homo sapiens) (UniProt Q9HC16); experiment: qHTS for inhibitors of Vif-A3G interactions: Validation (AID 588379); conditions: Vif-A3G protein interaction assay; series mostly up to 46.1 µM; further: 0% is about no effect
# DNA dC->dU-editing enzyme APOBEC-3G (Homo sapiens), sequence (Q9HC16 whole entry, looked up): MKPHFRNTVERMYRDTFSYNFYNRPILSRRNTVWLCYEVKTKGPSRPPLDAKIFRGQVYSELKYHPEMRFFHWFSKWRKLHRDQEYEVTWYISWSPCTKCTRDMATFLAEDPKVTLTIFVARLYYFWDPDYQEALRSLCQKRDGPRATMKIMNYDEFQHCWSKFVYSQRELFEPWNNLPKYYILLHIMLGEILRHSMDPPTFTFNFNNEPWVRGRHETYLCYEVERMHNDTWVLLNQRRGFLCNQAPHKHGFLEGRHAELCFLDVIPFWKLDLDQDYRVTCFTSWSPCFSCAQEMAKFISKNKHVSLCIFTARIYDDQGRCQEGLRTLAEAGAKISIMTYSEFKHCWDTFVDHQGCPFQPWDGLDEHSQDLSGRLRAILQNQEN
# Outline: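 HeLa cells stably expressing Vif and A3G-eYFP, 700 cells/well, incubated overnight at 37 deg C, then exposed to compound overnight at 37 deg C. Inhibition of Vif-mediated degradation read as increased yellow fluorescence (Ex 488/Em 500-530) by laser-scanning cytometry.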
# [9] = Primary qHTS for small molecule stabilizers of the endoplasmic reticulum resident proteome: Secreted ER Calcium Modulated Protein (SERCaMP) assay (AID 1508630); conditions: SH-SY5Y GLuc-SERCaMP (Gaussia luciferase released on ER calcium loss) secretion, thapsigargin, luminescence; series mostly up to 38.4 µM; further: on the % scale 0 is the no-effect control and ±100 the full control effect
# Outline: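 GLuc-SERCaMP-expressing SH-SY5Y cells, pretreated 16 h with compound, are challenged with thapsigargin to empty ER calcium stores; after 4 h, coelenterazine is added directly to the medium and luminescence is imaged.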
# [10] = Primary qHTS for inhibitors of nuclear receptor binding SET domain protein 2 (NSD2) in an isogenic RCH-ACV NSD2 p.E1099K mutant (9B) (AID 1645876); conditions: RCH-ACV NSD2 E1099K (9B) viability, CellTiter-Glo, 72 h; series mostly up to 44.9 µM; further: potency means the concentration at half of the fitted maximal effect; nearly all actives have a fitted effect of over 70% in size
# [11] = Primary qHTS for inhibitors of nuclear receptor binding SET domain protein 2 (NSD2) in an RCH-ACV wild type WT cells (2C) (AID 1645877); conditions: RCH-ACV (leukaemia line) NSD2 WT (2C) viability, CellTiter-Glo, 72 h; series mostly up to 44.9 µM; further: potency means the concentration at half of the fitted maximal effect; nearly all actives have a fitted effect of over 70% in size
# [12] = biological target: Glutathione peroxidase 1 (Homo sapiens) (UniProt P07203); experiment: Primary qHTS Assay for Inhibitors of Recombinant Selenoprotein Glutathione Peroxidase 1 (GPX1) (AID 1845191); conditions: recombinant GPX1, GR-coupled NADPH fluorescence, 15 min; series mostly up to 48.8 µM; further: nearly all actives have a fitted effect of over 65% in size
# Glutathione peroxidase 1 (Homo sapiens), sequence (P07203 whole entry, looked up): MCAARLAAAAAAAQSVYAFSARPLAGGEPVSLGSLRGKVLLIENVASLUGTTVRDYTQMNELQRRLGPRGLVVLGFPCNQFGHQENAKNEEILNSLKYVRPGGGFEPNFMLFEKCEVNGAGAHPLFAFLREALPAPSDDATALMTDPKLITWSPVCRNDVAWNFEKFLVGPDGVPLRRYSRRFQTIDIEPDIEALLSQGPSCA
# Outline: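 GR-coupled assay: compounds preincubated 30 min at room temperature with GPX1, then reaction started with CHP; final 10 nM GPX1, 1 mM GSH, 0.5 mM CHP, 0.5 mM NADPH, 100 nM GR, 0.01% BSA, pH 7.5 Tris buffer. NADPH fluorescence (340/450 nm) read at 0 and 15 min.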
# [13] = biological target: 3',5'-cyclic-AMP phosphodiesterase 4B (Homo sapiens) (UniProt Q07343); experiment: qHTS Assay for Inhibitors of PDE-IV (AID 607; active means well fitted activation curve with a large enough effect in the main read-out, with a control signal flat, not every such curve was filed as active; further: % of control where 0% means no effect); conditions: HEK293 ACTOne CNG channel cells, membrane potential fluorescence; series mostly up to 22.9 µM
# 3',5'-cyclic-AMP phosphodiesterase 4B (Homo sapiens), sequence (Q07343 whole entry, looked up): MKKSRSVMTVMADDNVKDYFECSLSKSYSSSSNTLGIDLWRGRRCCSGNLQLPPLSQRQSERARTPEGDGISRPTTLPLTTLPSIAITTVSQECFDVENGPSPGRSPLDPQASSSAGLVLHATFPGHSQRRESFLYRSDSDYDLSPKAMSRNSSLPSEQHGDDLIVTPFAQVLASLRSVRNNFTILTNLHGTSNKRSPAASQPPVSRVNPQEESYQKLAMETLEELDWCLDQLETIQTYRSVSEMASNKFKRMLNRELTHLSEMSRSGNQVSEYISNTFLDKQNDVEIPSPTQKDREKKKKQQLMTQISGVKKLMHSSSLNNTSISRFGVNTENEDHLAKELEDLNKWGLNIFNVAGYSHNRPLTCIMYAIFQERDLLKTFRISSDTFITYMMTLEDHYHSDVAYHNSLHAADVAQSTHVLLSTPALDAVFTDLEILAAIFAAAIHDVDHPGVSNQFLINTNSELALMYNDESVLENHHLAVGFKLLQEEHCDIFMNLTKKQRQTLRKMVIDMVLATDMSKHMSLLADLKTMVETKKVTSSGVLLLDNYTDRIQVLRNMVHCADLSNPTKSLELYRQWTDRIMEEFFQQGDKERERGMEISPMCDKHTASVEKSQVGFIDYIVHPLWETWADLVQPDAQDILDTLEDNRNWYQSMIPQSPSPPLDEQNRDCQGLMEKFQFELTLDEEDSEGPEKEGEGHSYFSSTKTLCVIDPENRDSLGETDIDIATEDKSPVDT
# Outline: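 The readout is membrane depolarisation from a cAMP-sensing CNG channel, detected with a potential dye at ex 535/em 590. Cells were HEK293-derived (endogenous PDE-IV) at 1000 cells/well, titrated up to 22.9 uM final.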
# [14] = biological target: Catechol O-methyltransferase (Homo sapiens) (UniProt P21964); experiment: Confirmatory Screen for Target Class Profiling of Small Molecule Inhibitors of Methyltransferases (AID 1745852; calls by dose curve; further: potency means the concentration at half of the fitted maximal effect); conditions: MTase-Glo luminescence, SAH detection, recombinant enzyme; measured here: COMT max response; stronger effect = lower value
# Catechol O-methyltransferase (Homo sapiens), sequence (P21964 whole entry, looked up): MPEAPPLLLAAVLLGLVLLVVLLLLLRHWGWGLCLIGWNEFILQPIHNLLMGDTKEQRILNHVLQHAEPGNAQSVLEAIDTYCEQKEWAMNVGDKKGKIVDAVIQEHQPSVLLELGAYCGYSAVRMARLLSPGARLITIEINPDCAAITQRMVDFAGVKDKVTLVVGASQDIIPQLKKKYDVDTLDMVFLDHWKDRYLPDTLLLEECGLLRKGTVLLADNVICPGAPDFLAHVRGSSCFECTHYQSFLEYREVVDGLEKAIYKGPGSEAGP
# [15] = biological target: Guanidinoacetate N-methyltransferase (Homo sapiens) (UniProt Q14353); experiment: as above; conditions: MTase-Glo luminescence, SAH detection, recombinant enzyme; activity change, negative = inhibition: at 57.3 µM (top of the series) unless noted; series mostly up to 57.3 µM
# [16] = biological target: Nicotinamide N-methyltransferase (Homo sapiens) (UniProt P40261); experiment: as above; conditions: MTase-Glo luminescence, SAH detection, recombinant enzyme; measured here: NNMT max response; stronger effect = lower value
# Nicotinamide N-methyltransferase (Homo sapiens), sequence (P40261 whole entry, looked up): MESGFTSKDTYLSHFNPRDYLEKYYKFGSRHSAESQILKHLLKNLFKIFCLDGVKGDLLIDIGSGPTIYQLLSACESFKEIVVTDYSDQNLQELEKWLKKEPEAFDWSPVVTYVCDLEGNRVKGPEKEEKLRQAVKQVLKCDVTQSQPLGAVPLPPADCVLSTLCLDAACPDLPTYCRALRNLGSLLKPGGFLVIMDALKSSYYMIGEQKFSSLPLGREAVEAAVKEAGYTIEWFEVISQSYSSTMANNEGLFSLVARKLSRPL
# [17] = biological target: Phenylethanolamine N-methyltransferase (Homo sapiens) (UniProt P11086); experiment: as above; conditions: MTase-Glo luminescence, SAH detection, recombinant enzyme; measured here: PNMT max response; stronger effect = lower value
# Phenylethanolamine N-methyltransferase (Homo sapiens), sequence (P11086 whole entry, looked up): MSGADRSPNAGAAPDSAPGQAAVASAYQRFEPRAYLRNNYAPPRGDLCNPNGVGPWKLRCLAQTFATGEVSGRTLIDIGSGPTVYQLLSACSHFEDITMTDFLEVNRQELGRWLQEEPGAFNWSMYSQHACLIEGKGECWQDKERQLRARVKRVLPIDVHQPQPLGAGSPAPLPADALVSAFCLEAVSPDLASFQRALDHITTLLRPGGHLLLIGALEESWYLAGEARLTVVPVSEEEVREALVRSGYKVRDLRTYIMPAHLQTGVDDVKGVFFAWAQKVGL
# [18] = qHTS drug screen for cell cycle checkpoint inhibitors in PARPi-resistant BRCA-mutant ovarian cancer cell lines. (AID 1963452; calls by dose curve); conditions: PEO1/OlaR viability, CellTiter-Glo luminescence, 96 h, stronger effect = lower value
# Outline: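 PEO1, PEO4 and PEO1/OlaR ovarian cancer cells, 600 per well, exposed 96 h at 37C to a dilution series. Viability read by CellTiter-Glo luminescence, normalized to DMSO and empty wells; activity summarized as Z-AUC.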
# [19] = qHTS Assay for Lipid Storage Modulators (AID 1519; calls by dose curve; on activity change, negative = inhibition: on the % scale 0 is the no-effect control and ±100 the full control effect); conditions: Drosophila S3 cells, BODIPY lipid droplet/cell ratio, laser cytometry, cells loaded with oleic acid
# Outline: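 Cells seeded at 5,000 per well were treated with compounds over a concentration series and loaded with oleic acid (400 uM, as added). Lipid droplet fluorescence (488 nm excitation, 500-530 nm channel) was read by laser-scanning cytometry and normalized to 20 uM Triacsin C.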
compound,measurement,setting,value
COc1ccc(-c2ccc(=N)n(CCCC(=O)O)n2)cc1,Potency,[1],> 46 µM (inactive)
same,Potency,[2],> 46 µM (inactive)
same,Potency,[3],inactive
same,Potency,[4],3.16 µM (active)
same,Potency,[5],3.98 µM (active)
same,Potency,[6],0.158 µM (active)
same,Potency,[7],inactive
same,Potency,[8],inactive
same,Potency,[9],inactive
CC(C)(N)c1cc(C(=O)N[C@@H]2CCc3ccc(Oc4ccnc5c4CCC(=O)N5)cc3C2)cc(C(F)(F)F)c1,Potency,[10],11.6 µM (active)
same,Potency,[11],14.6 µM (active)
same,Potency,[12],inactive
CNC(=O)[C@H]1O[C@H](n2cnc3c(NCc4cccc(I)c4)nc(Cl)nc32)[C@@H](O)[C@@H]1O,Potency,[1],> 46 µM (inactive)
same,Potency,[2],> 46 µM (inactive)
same,Potency,[13],inactive
same,Potency,[8],inactive
same,Potency,[9],inactive
O=C1NC(=O)C(c2c[nH]c3ccccc23)=C1c1c[nH]c2ccccc12,Potency,[10],18.6 µM (active)
same,Potency,[11],20.9 µM (active)
same,activity,[14],-38.2%
same,Potency,[15],30.6 µM (active)
same,activity,[16],-39.6%
same,activity,[17],-46.7%
same,Potency,[12],inactive
same,Z-AUC,[18],1.34 (inactive)
same,Z-AUC,[18]; measured here: PEO1 parental Z-AUC,0.607
same,Z-AUC,[18]; measured here: PEO4 Z-AUC,0.134
NC1(C(=O)O)CCC1,Potency,[1],> 46 µM (inactive)
same,Potency,[2],> 46 µM (inactive)
same,Potency,[3],inactive
same,"activity change, negative = inhibition",[19]; at 57.5 µM (top of the series),3.54% (inactive)
same,max response,[19]; measured here: cell count channel max response,-18.5%
same,max response,[19]; measured here: lipid channel max response,-13.7%
same,Potency,[9],inactive
